Assay outcomes deposited in PubChem by several laboratories.
A selection: hits, their analogues and other compounds. The true share with any hit is near 22%.
CYP2C19 act: human CYP2C19 activators, primary screen, biochemical, luminescence; recombinant CYP2C19, luciferin-H EGE luminescence; stronger effect = higher value; 0 = fully inhibited enzyme, 1 = untreated enzyme; Cytochrome P450 2C19 (Homo sapiens), P33261; AID 1025, 2008; activation factor at 5 µM; 96,000 tested, under 10 active;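 active = activation factor of at least 2 at 5 µM in the primary screen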
CYP2C9 inhib: blockers of cytochrome P450 2C9 activity – biochemical, luminescence, ADME assay, primary screen; P11712; AID 777, 2007; inhibition, % at 5 µM; 96,000 compounds, 20% hits; CYP2C9 Supersomes, luciferin-H conversion;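 active = blocking of liver enzyme CYP2C9 beyond about 50% at 5 µM, limit read from the data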
CYP2C19 inhib: blockers of cytochrome P450 2C19 activity – biochemical, luminescence, ADME assay, primary screen. CYP2C19 Supersomes, luciferin-H EGE luminescence, 30 min. inhibition, % at 5 µM. P33261. 96,000 compounds, 21% hits;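 active = CYP2C19 inhibition above a set limit at 5 µM in the primary screen, cut at about 50% in these data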
CYP2C9 activ: human CYP2C9 activators, primary screen, biochemical, luminescence; activation factor at 5 µM; 96,000 compounds, 1.4% hits; recombinant CYP2C9, luciferin-H conversion; stronger effect = higher value; factor 1 = untreated enzyme, 0 = blocked;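 active = activation factor of 2 or more for CYP2C9 at a 5 µM dose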
Measles CPE: compounds protecting cells from measles virus cytopathic effect, primary screen, measles RdRp inhibitor project, single point, MLSMR library, absorbance. 140,000 compounds, 1.5% hits. Measles virus-infected cells, CPE protection. AID 841, 2007. protection (pct of control), % at 4 µM; in the data active = protection mostly above about 24%, no sharp cut-off; inactive = mostly below about 26%
Large screens that a line does not name were inactive.

O=C(N/N=C/c1ccc(OC(=O)c2ccccc2)c([N+](=O)[O-])c1)c1ccc(O)cc1	none (no result: CYP2C19 act, CYP2C9 inhib, CYP2C19 inhib, CYP2C9 activ)
O=C(Nc1nccc(-c2cccs2)n1)c1ccccc1Cl	none
O=C(Cc1ccccc1)NCCc1ccc(Cl)cc1Cl	none (no result: CYP2C19 act, CYP2C9 inhib, CYP2C19 inhib, CYP2C9 activ)
CCOC(=O)c1cnn(-c2nc(SC)nc3sc4c(c23)CCC4)c1N	none
CC(=O)OCc1c(C(F)(F)F)nn(C)c1Oc1cccc(C(F)(F)F)c1	CYP2C19 inhib 74.3
Cc1cc(Cl)c(S(=O)(=O)N2CC(C)OC(C)C2)cc1OCC(N)=O (centres undefined)	none
CC1(C)Cc2cccc(OCC(=O)O)c2O1	none (no result: CYP2C19 act, CYP2C9 inhib, CYP2C19 inhib, CYP2C9 activ)
COc1ccc2cnnc(SCC(=O)Nc3ccc(C(C)=O)cc3)c2c1OC	none (no result: CYP2C19 act, CYP2C9 inhib, CYP2C19 inhib, CYP2C9 activ)
CCCCCn1c(N)c(-c2nc3ccccc3s2)c2c([N+](=O)[O-])nn(C)c(=O)c21	CYP2C9 inhib 70
COc1ccc(-n2cnnc2SCC(=O)Nc2cccc(S(=O)(=O)N3CCCCC3)c2)cc1	none (no result: CYP2C19 act, CYP2C9 inhib, CYP2C19 inhib, CYP2C9 activ)
O=C(c1cn(-c2ccccc2)nc1-c1cccs1)N(CCO)Cc1ccccc1	CYP2C9 inhib 69, CYP2C19 inhib 75
CSc1nc(C)cc(-n2ccc(=O)[nH]c2=O)n1	none
N#CC1=C(SCc2ccccc2)NC(=O)CC1c1ccco1 (centres undefined)	CYP2C9 inhib 71
COc1ccc(CCNC(=O)CSc2ncnc3c2oc2ccccc23)cc1OC	CYP2C9 inhib 82.1, CYP2C19 inhib 51.2
COc1cc(C(=O)NCc2nnc(SCC(=O)NCc3ccccc3)o2)cc(OC)c1OC	none
C/C(=N\NC(=O)CSc1nc(C)cc(C)n1)c1cccc([N+](=O)[O-])c1	none (no result: CYP2C19 act, CYP2C9 inhib, CYP2C19 inhib, CYP2C9 activ)
O=S(=O)(NCc1ccco1)c1cnc(Cl)c(Br)c1	none (no result: CYP2C19 act, CYP2C9 inhib, CYP2C19 inhib, CYP2C9 activ)
Cc1cc(C)c(NC(=O)CSc2nc3c(c(=O)n2C)SC(C)C3)c(C)c1 (centres undefined)	CYP2C9 inhib 81.5
CCCN(CC(=O)Nc1c(C)cccc1CC)C(=O)SCC	CYP2C19 inhib 60
CC(=O)c1ccc(NS(=O)(=O)c2cccc(C)c2)cc1	CYP2C9 inhib 95, CYP2C19 inhib 99, Measles CPE 41
COc1ccc(OCC(=O)Nc2cccc3cccnc23)cc1	CYP2C19 inhib 97
CC(C)NC(=O)C(Cc1ccccc1)N1C(=O)c2ccccc2C1=O (centres undefined)	none (no result: CYP2C19 act, CYP2C9 inhib, CYP2C19 inhib, CYP2C9 activ)
O=C(CSc1nnc(CNC(=O)c2ccccc2F)o1)c1ccc(Cl)cc1	CYP2C9 inhib 54
CC(=O)N(C)C1(c2nnnn2CCOC(=O)Nc2ccc(Cl)cc2)CCCCC1	CYP2C19 inhib 93
CCCNc1nc(NCC)nc(OC)n1	none
CCn1c(SCC(=O)NCc2ccco2)nnc1-c1cccs1	none
COc1ccc(CC(=O)Nc2ccc(OC)c(NC(=O)c3ccco3)c2)cc1	none
CCCCn1c(=O)c2ccccc2c2ccccc2c1=O	CYP2C9 inhib 72, CYP2C19 inhib 82
COc1ccc(CC(=O)Nc2cc(Cl)ccc2O)cc1	CYP2C9 inhib 58.7, CYP2C19 inhib 92.5
O=C(CSc1nc(C2CC2)nc2ccccc12)NCc1ccc2c(c1)OCO2	CYP2C9 inhib 88
COc1ccc(-c2nc(Cn3c(SCc4cccc(F)c4)nc4ccncc43)c(C)o2)cc1OC	CYP2C9 inhib 89, CYP2C19 inhib 73
O=C(Cn1ncn2c(cc3ccccc32)c1=O)NCc1ccco1	CYP2C19 inhib 62
CCOc1ccc(Nc2cc(C)nc3nc(C)nn23)cc1	none (no result: CYP2C19 act, CYP2C9 inhib, CYP2C19 inhib, CYP2C9 activ)
COc1ccc(C(=O)CN(C(=O)c2ccc(Cl)cc2)N2C(=O)C3CCCCC3C2=O)cc1 (centres undefined)	none
Cc1cccc(N(CC(=O)NCCSCc2ccco2)S(=O)(=O)c2ccccc2)c1	CYP2C9 inhib 70.9, CYP2C19 inhib 67.8
CC(c1cccs1)N(Cc1ccco1)C(=O)Nc1ccc(Cl)c(Cl)c1 (centres undefined)	CYP2C9 inhib 97, CYP2C19 inhib 78
COc1cc(C)c(Cl)cc1S(=O)(=O)n1cnc2ccccc21	none
COCCCn1c2nc3ccccc3nc2c2c(=O)n(Cc3ccc(Cl)cc3)cnc21	CYP2C19 inhib 96.3
